# According to PubChem BioAssay AID488890 (Southern Research Specialized Biocontainment Screening …, 2010):
# About 1,300 (0.41%) of roughly 320,000 compounds were called active. Inconclusive results (about 3%) are left out. No rule for the calls is given here. Only a sample is shown. Potency and affinity values are given separately.
# Assay: growth inhibition of non-replicating M. tuberculosis (AID 488890);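 also: plate controls were DMSO cells for no effect and high antibiotic wells for full effect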
# Details: Mycobacterium tuberculosis non-replicating, at 25 µM, stronger effect = higher value
row,SMILES,inhibition [%]
1,Nc1c(C(=O)Nc2cccc(F)c2)nnn1-c1cccc(C(F)(F)F)c1,-17.3
2,COc1cc(C[C@@H]2C(=O)OC[C@H]2Cc2ccc(OC)c(OC)c2)ccc1O,-6.61
3,O=S(=O)(NCC(c1ccco1)N1CCCCC1)c1ccccc1C(F)(F)F (stereo not given),5.94
4,Cc1ccc(C(=O)N(C)CCOc2ccccc2)cc1S(=O)(=O)N1CCCCC1,14.5
5,O=C(NC1CCCCC1)C(c1cccs1)N(CCCN1CCOCC1)C(=O)c1ccc(-c2ccccc2)[nH]1 (stereo not given),44.4
6,CC(=O)c1ccc(NC(=O)c2cc3ccccc3o2)cc1,76.8
7,COc1ccc(NC(=O)c2cc3ccccc3o2)cc1OC,53.8
8,Cc1ccc(C2=NN(CCC(=O)NCc3ccc4c(c3)OCO4)C(=O)CC2)cc1,4.59
9,COCCN(C(=O)C1CCCO1)c1c(N)n(CC(C)C)c(=O)[nH]c1=O (stereo not given),-18.2
10,NC(=S)N/N=C/c1c(O)c(Br)cc2oc3c(c12)CCCC3,56.5
11,Oc1ccc2oc3c(c2c1C=NCc1ccncc1)CCCC3,3.96
12,Cc1nnc(SCC(=O)NNC(=O)c2ccco2)n1-c1cccc(Cl)c1,-5.26
13,CCC(CC)C(=O)N=C1SC2CS(=O)(=O)CC2N1CCc1ccc(OC)c(OC)c1 (stereo not given),-2.38
14,Cn1nnnc1Sc1ncnc2scc(-c3ccccc3)c12,48.6
15,Cn1nnnc1Sc1ncnc2scc(-c3ccc(-c4ccccc4)cc3)c12,77
16,Nc1nc(SCCO)[nH]c(=O)c1NC(=O)c1ccco1,-5.12
17,CCCCCN(C(=O)CCC(=O)OCCOc1ccccc1)c1c(N)n(CCCC)c(=O)[nH]c1=O,-0.11
18,CCN1CCN(C(=O)c2cc3cc4ccc(OC)cc4nc3s2)CC1,18.5
19,CCCCN(C)C(=O)c1cc2cc3ccc(OC)cc3nc2o1,71.6
20,O=c1[nH]c(C2C3CC4CC(C3)CC2C4)nc2ccccc12 (stereo not given),21.6
21,COc1ccc(C(CC(=O)N2CCCC(C)C2)c2c(OC)cc(OC)c3ccc(=O)oc23)cc1 (stereo not given),28.4
22,Cc1ccc(S(=O)(=O)Nc2ncnc3ccccc23)cc1,-1.77
23,CCCCn1c(SCC(=O)NCc2ccco2)nc2cc(S(N)(=O)=O)ccc21,1.57
24,COc1ccc(C2=NN(C(=O)CSc3nc(=O)n4cc(C)ccc4n3)C(c3ccc(C)cc3)C2)cc1 (stereo not given),38.7

row,SMILES,inhibition [%]
1,Cc1ccc2cc(C3CC(c4ccco4)=NN3C(=O)CCC(=O)O)c(Cl)nc2c1 (stereo not given),2.6
2,CCOC(=O)c1c(C)c(C(=O)NC(C)COC)c(C)n1CC (stereo not given),-4.24
3,O=c1c(C(c2ccc(Cl)cc2)c2c(O)nc3n(c2=O)CCCS3)c(O)nc2n1CCCS2,8.19
4,N#Cc1c(-c2ccc(Cl)cc2)nc2n(c1=O)CCCS2,4.51
5,O=C(N/N=C/c1ccc(O)c([N+](=O)[O-])c1)c1ccncc1,56.1
6,Cc1ccc(C(=O)N/N=C\c2sccc2C)cn1,-5.99
7,O=C(N/N=C/c1ccccc1[N+](=O)[O-])c1ccncc1,35.4
8,O=C(N/N=C/c1ccc(-c2ccccc2[N+](=O)[O-])o1)c1cncc(Br)c1,11.6
9,O=C(N/N=C/c1ccc([N+](=O)[O-])cc1)c1cccnc1,-3.53
10,Cc1ccc(/C=N\NC(=O)c2cncc(Br)c2)o1,46.2
11,Cc1ccc(C(=O)N/N=C\c2ccc([N+](=O)[O-])o2)cn1,70.4
12,O=C(N/N=C/c1cccn1-c1ccc([N+](=O)[O-])cc1)c1cccnc1,-10.5
13,CCOc1ccc(C(=O)NC2CCN(C(=O)Nc3ccc(F)cc3)CC2)cc1,-4.31
14,CN(c1ccccc1)S(=O)(=O)c1ccc(Cl)c(C(=O)NC2=NCCS2)c1,27.5
15,O=C(Nc1nnc(C23CC4CC(CC(C4)C2)C3)s1)c1ccc(N2C(=O)CCC2=O)cc1,13.4
16,COc1cc(NC(=S)N2CCOCC2)c(OC)cc1Cl,1.57
17,CCOc1ccccc1NC(=O)C1CCCCN1S(=O)(=O)c1ccc(F)cc1 (stereo not given),14.8
18,COc1ccc(/C=C2\C(=O)NC(=O)N(Cc3ccccc3)C2=O)c(OC)c1OC,-15.4
19,O=C(NCC(=O)N1CCN(Cc2ccc3c(c2)OCO3)CC1)c1ccccc1F,6.65
20,N#C/C(N)=C(/C#N)N=Cc1cccc(Cl)c1,8.31
21,CNC(=O)/C(C#N)=C/c1ccc(OCCOc2ccccc2)cc1,63.6
22,CCOc1ccc(NC(C)C(=O)N/N=C/c2ccc([N+](=O)[O-])cc2)cc1 (stereo not given),7.41
23,Cc1ccc(/C=N/NC(=O)C(C)Oc2ccccc2[N+](=O)[O-])s1 (stereo not given),-10.9
24,O=C(N/N=C/c1ccc(Br)s1)c1cccc([N+](=O)[O-])c1,-22

row,SMILES,inhibition [%]
1,Cn1cccc1/C=N\NC(=O)c1cncc(Br)c1,-6.5
2,CCOc1ccc(NC(=O)CCC(=O)N/N=C/c2ccc3c(c2)OCO3)cc1,12.5
3,O=C(N/N=C/c1ccc(O)cc1)c1cncc(Br)c1,17.6
4,CCOc1ccc(/C=N/NC(=O)CCC(=O)Nc2ccc(F)cc2)cc1,1.12
5,O=C(N/N=C/c1cccc([N+](=O)[O-])c1)c1cccc(Br)c1,-5.27
6,COC(=O)c1c(C)[nH]c(C(=O)CSc2nnnn2-c2ccccc2)c1C,-4
7,O=C(COC(=O)c1ccccc1NC(=O)c1ccco1)NC1CCS(=O)(=O)C1 (stereo not given),73.7
8,O=C(COC(=O)C1CCN(C(=O)Nc2ccccc2)CC1)NCC(F)(F)F,-2.77
9,CS(=O)(=O)N1CCC(C(=O)NCc2ccc(Cl)cc2)CC1,8.1
10,COc1ccc(-n2nc3cc(C)c(NC(C)=O)cc3n2)cc1,1.69
11,COC(=O)Cn1c(CN2CCN(C(=O)c3ccco3)CC2)nc2c1c(=O)n(C)c(=O)n2C,0.07
12,O=P(Cc1cccc[n+]1[O-])(c1ccccc1)c1ccccc1,-13.7
13,CC(C)C(c1nnnn1Cc1ccccc1)N1CCN(Cc2ccc3c(c2)OCO3)CC1 (stereo not given),31.2
14,Cc1nc(SCC(=O)N2CCOCC2)c2c(=O)n(C)c(=O)n(CC(C)C)c2n1,-4.99
15,O=C(NN=Cc1ccc(N2CCOCC2)s1)c1ccc([N+](=O)[O-])cc1,0.11
16,Cc1ccccc1NCC(=O)N/N=C/c1ccc([N+](=O)[O-])cc1,10
17,Cc1onc(-c2ccccc2)c1C(=O)N/N=C/c1ccc([N+](=O)[O-])c(O)c1,32
18,O=C(N/N=C/c1ccc(Br)s1)c1ccc([N+](=O)[O-])cc1,10.3
19,Cc1onc(-c2ccccc2)c1C(=O)N/N=C/c1cccs1,51.2
20,CCOC(=O)N/N=C/c1ccc(N2CCOCC2)s1,1.14
21,Cc1ccccc1NCC(=O)N/N=C\C=C\c1cccc([N+](=O)[O-])c1,44
22,CCOC(=O)N/N=C\c1ccc(C)s1,-9.49
